Where a name gives a salt, the structure may show the parent alone.
Key:
Conditions in all cases: 72 h
HCC1937 [1] = assay: relative cell viability, compound alone, vs DMSO (fraction of DMSO control); higher = less growth inhibition
MDA-MB-231 [2] = assay: as above
HCC1937 [3] = assay: relative cell viability, compound + RSL3, vs DMSO (fraction of DMSO control); higher = less growth inhibition
MDA-MB-231 [4] = assay: as above
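For relative cell viability, compound + RSL3, vs DMSO in this document: breast cancer cell viability read out with the CCK-8 kit after co-treatment of each compound with the ferroptosis inducer RSL3.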
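For relative cell viability, compound alone, vs DMSO in this document: viability read out with the CCK-8 kit in 96-well plates, screening a set of 303 compounds acting on lipid metabolism targets.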

SMILES | relative cell viability (HCC1937 [1]) | relative cell viability (MDA-MB-231 [2]) | relative cell viability (HCC1937 [3]) | relative cell viability (MDA-MB-231 [4])
O=C(O)CCCc1cc2cc(Cl)ccc2n1S(=O)(=O)c1ccc2ncsc2c1 [Lanifibranor] | 0.754 | 1.07 | – | –
COc1ccc2c(c1)c(CC(=O)O)c(C)n2C(=O)c1ccc(Cl)cc1 [Indometacin] + COC(=O)c1ccc([C@H]2c3[nH]c4ccccc4c3C[C@H](C(=O)OC)N2C(=O)CCl)cc1 [RSL3] | – | – | 1.01 | 0.61
CCC(=O)O[C@]1(C(=O)CCl)[C@@H](C)C[C@H]2[C@@H]3C[C@H](F)C4=CC(=O)C=C[C@]4(C)[C@@]3(F)[C@@H](O)C[C@@]21C [Halobetasol Propionate] | 1.12 | 1.13 | – | –
O=C(O)CC[C@H](O)C(=O)O [L-2-Hydroxyglutaric acid disodium] | 1.04 | 1 | – | –
COc1cc(C(C)=O)ccc1O [Acetovanillone] | 0.833 | 0.891 | – | –
CC(=O)Nc1nc(C)c(S(=O)(=O)Nc2ccc(C(O)(C(F)(F)F)C(F)(F)F)cc2)s1 + COC(=O)c1ccc([C@H]2c3[nH]c4ccccc4c3C[C@H](C(=O)OC)N2C(=O)CCl)cc1 [RSL3] | – | – | 0.484 | 0.952
CC(C)(Oc1ccc(C(=O)c2ccc(Cl)cc2)cc1)C(=O)O [Fenofibric acid] + COC(=O)c1ccc([C@H]2c3[nH]c4ccccc4c3C[C@H](C(=O)OC)N2C(=O)CCl)cc1 [RSL3] | – | – | 0.536 | 0.535
CCCc1cc(-c2nc(-c3ccc(C)cc3)cs2)ccn1 [Fatostatin] | 0.733 | 0.745 | – | –
CN(CCOc1ccc(CC2SC(=O)NC2=O)cc1)c1ccccn1 (stereo not given) [Rosiglitazone HCl] | 0.781 | 0.947 | – | –
COc1ccc(-c2coc3cc(O)cc(O)c3c2=O)cc1 [Biochanin A] + COC(=O)c1ccc([C@H]2c3[nH]c4ccccc4c3C[C@H](C(=O)OC)N2C(=O)CCl)cc1 [RSL3] | – | – | 0.66 | 0.438
CC(C)=CCC(O)C1=CC(=O)c2c(O)ccc(O)c2C1=O (single isomer, unassigned; (+)) [(+)-Shikonin] + COC(=O)c1ccc([C@H]2c3[nH]c4ccccc4c3C[C@H](C(=O)OC)N2C(=O)CCl)cc1 [RSL3] | – | – | 0.0766 | 0.132
COC(=O)N(CC(=O)O)Cc1cccc(OCc2nc(-c3ccc(Cl)cc3)oc2C)c1 + COC(=O)c1ccc([C@H]2c3[nH]c4ccccc4c3C[C@H](C(=O)OC)N2C(=O)CCl)cc1 [RSL3] | – | – | 0.538 | 0.709
O=S(=O)(c1ccccc1)N(CC(F)(F)F)c1ccc(C(O)(C(F)(F)F)C(F)(F)F)cc1 + COC(=O)c1ccc([C@H]2c3[nH]c4ccccc4c3C[C@H](C(=O)OC)N2C(=O)CCl)cc1 [RSL3] | – | – | 0.36 | 0.638
C=CC[S+]([O-])C[C@H](N)C(=O)O (stereo not given in full) [Alliin] | 1 | 1.04 | – | –
O=C(OC(C(F)(F)F)C(F)(F)F)N1CCC(C(O)(c2ccc3c(c2)OCO3)c2ccc3c(c2)OCO3)CC1 + COC(=O)c1ccc([C@H]2c3[nH]c4ccccc4c3C[C@H](C(=O)OC)N2C(=O)CCl)cc1 [RSL3] | – | – | 0.551 | 0.551
N[C@@H](Cc1c[nH]cn1)C(=O)O [histidine] + COC(=O)c1ccc([C@H]2c3[nH]c4ccccc4c3C[C@H](C(=O)OC)N2C(=O)CCl)cc1 [RSL3] | – | – | 0.622 | 0.673
O=C1/C(=C/c2cccs2)CC/C1=C\c1cccs1 + COC(=O)c1ccc([C@H]2c3[nH]c4ccccc4c3C[C@H](C(=O)OC)N2C(=O)CCl)cc1 [RSL3] | – | – | 0.357 | 0.49
CC[C@H]1[C@@H](O)[C@@H]2[C@H](CC[C@]3(C)[C@@H]([C@H](C)CCC(=O)O)CC[C@@H]23)[C@@]2(C)CC[C@@H](O)C[C@@H]12 [Obeticholic Acid] + COC(=O)c1ccc([C@H]2c3[nH]c4ccccc4c3C[C@H](C(=O)OC)N2C(=O)CCl)cc1 [RSL3] | – | – | 0.513 | 0.543
CC(=O)Oc1cc(C(F)(F)F)ccc1C(=O)O [Triflusal] + COC(=O)c1ccc([C@H]2c3[nH]c4ccccc4c3C[C@H](C(=O)OC)N2C(=O)CCl)cc1 [RSL3] | – | – | 0.717 | 0.492
O=C(NC1CCN(CCCCC2(C(=O)NCC(F)(F)F)c3ccccc3-c3ccccc32)CC1)c1ccccc1-c1ccc(C(F)(F)F)cc1 [Lomitapide] + COC(=O)c1ccc([C@H]2c3[nH]c4ccccc4c3C[C@H](C(=O)OC)N2C(=O)CCl)cc1 [RSL3] | – | – | 0.173 | 0.391

— the supplement of paper PMC9492666
